Measured values as given in PubChem BioAssay AID686978 (National Center for Advancing Translational Sciences (NCATS), 2013).
In all, about 420,000 compounds went through this assay and about 64,000 (15%) were called active. Inconclusive results (about 27%) are left out. These entries were drawn from the full list. Unmarked numbers belong to inactive results. Calls come from the whole dose curve; as a rule, active = well fitted inhibition curve with a large enough effect; inconclusive = small, poorly fitted or top-dose-only effect; inactive = flat fitted curve, though single readings scatter.
% is set by controls: 0 for no effect and ±100 for the full control effect; potency is the fitted concentration of half-maximal effect.

Assay: qHTS for Inhibitors of human tyrosyl-DNA phosphodiesterase 1 (TDP1): qHTS in cells in absence of CPT; note: nearly all actives have a fitted effect of over 55% in size
Conditions: DT40 Tdp1-/- hTDP1 cells, no CPT, ATP luminescence, 48 h; activity change, negative = growth inhibition: at 46.2 µM (top of the series)
Summary of the method: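 Cells were dispensed at 400 per well, compounds added by pin tool, plates incubated ≥48 hr at 37 °C, then CellTiter-Glo added for 30 min at room temperature before luminescence reading. Line: DT40 Tdp1-/- complemented with hTDP1; camptothecin omitted.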
In the case of `COCc1c(C(=O)OCc2c(C)noc2C)oc2ccccc12`, the “activity change, negative = growth inhibition” value is reported as -2.67%.
With `CCCc1ccc(OCc2ccc(C(=O)N/N=C/c3cccc([N+](=O)[O-])c3)o2)c(OC)c1` the Potency was 6.51 µM (active).
For `O=C(NCc1ccccc1)C(c1ccc(F)cc1)N1CCN(C(=O)C2CCCO2)CC1` (centres undefined), the “activity change, negative = growth inhibition” value was -3.25%.
With `CCN(CC)c1ccc2oc(=O)c(C)nc2c1` the Potency was 5.8 µM (active).
In the case of `COc1ccc(OCC(O)CNCCNc2nccc(C(F)(F)F)n2)cc1` (centres undefined), the “activity change, negative = growth inhibition” value is reported as -11.4%.
For `COc1cccc(C(=O)N/N=C(\C)c2cccc(NC(=O)c3ccc(F)cc3)c2)c1OC`, the Potency was 23.1 µM (active).
With `Cc1cc(C(=O)OC(C)C(=O)NC2CCCCC2C)c(C)o1` (centres undefined) the “activity change, negative = growth inhibition” value was -4.96%.
For `COC(=O)[C@@]1(Sc2ccc(C)cc2)CC(=O)N(c2cccc(SC)c2)[C@@H]1c1ccccc1`, the “activity change, negative = growth inhibition” value was -80.6%.
With `CCCCC(CC)C(=O)Nc1ccc(Cl)cn1` (centres undefined) the “activity change, negative = growth inhibition” value was 0.311%.
For `CSc1nnc(CNC(=O)c2ccccc2)n1-c1ccc(F)cc1`, the “activity change, negative = growth inhibition” value was 0.927%.
With `Cc1ccc(Cn2c(C)c(C(=O)NCc3ccccc3C(F)(F)F)sc2=O)cc1` the “activity change, negative = growth inhibition” value was -16.5%.
For `Cc1ccc(S(=O)(=O)CCC(=O)OCC(=O)NCCc2ccc(S(N)(=O)=O)cc2)cc1`, the “activity change, negative = growth inhibition” value was 0.283%.
In the case of `O=C(Cc1ccc([N+](=O)[O-])cc1)Nc1ccc(C(=O)N2CCOCC2)cc1`, the “activity change, negative = growth inhibition” value is reported as -10.5%.
With `C[C@@H]1CN([C@H](C)CO)C(=O)c2cc(NC(=O)NC3CCCCC3)ccc2O[C@H]1CN(C)S(C)(=O)=O` the “activity change, negative = growth inhibition” value was 1.34%.
With `CCCCOCCCNC(=O)C[C@@H]1C[C@@]2(C(=O)OCC)CCCC=C2N(CCC2=CCCCC2)C1=O` the Potency was 18.4 µM (active).
In the case of `O=C(CSc1ncnc2sccc12)NC1CCS(=O)(=O)C1` (centres undefined), the “activity change, negative = growth inhibition” value is reported as 1.97%.
In the case of `O=C(NC(=S)Nc1ccccc1C(=O)O)c1ccc(-c2ccc(Br)cc2)o1`, the “activity change, negative = growth inhibition” value is reported as -10.9%.
For `COCCNC(=O)Cn1cc2c(n1)CCCCC2`, the “activity change, negative = growth inhibition” value was -0.37%.
For `O/N=C(\C[n+]1ccccc1)c1ccc(Br)cc1`, the “activity change, negative = growth inhibition” value was 9.42%.
For `CC(C)(C)C(=O)Nc1c(Br)c(C2CC2)nn1-c1ccccc1`, the “activity change, negative = growth inhibition” value was -3.93%.
For `CCc1ccccc1NC(=O)c1cccs1`, the “activity change, negative = growth inhibition” value was -14%.
For `COc1ccc2nc(Nc3nc(-c4cc5ccccc5oc4=O)cs3)sc2c1`, the Potency was 11.6 µM (active).
For `Cc1snc(SCc2c(F)cccc2Cl)c1C#N`, the “activity change, negative = growth inhibition” value was -25.5%.
For `O=C1C2C3C=CC(C3)C2C(=O)N1c1ccc(S(=O)(=O)Nc2nccs2)cc1` (centres undefined), the “activity change, negative = growth inhibition” value was -7.53%.
With `CCN(CC)C(CNC(=O)CSc1nnnn1-c1cccc(F)c1)c1ccco1` (centres undefined) the “activity change, negative = growth inhibition” value was -26.1%.
With `CCOC(=O)[C@@H]1[C@H]2COc3cc(OC)ccc3[C@H]2N2C(=O)N(c3ccc(F)cc3)C(=O)[C@]12C` the “activity change, negative = growth inhibition” value was -18.1%.
In the case of `O=C(Cc1ccccc1)NCc1ccc(F)cc1`, the “activity change, negative = growth inhibition” value is reported as 5.8%.
For `COC(=O)/C(=C1\Oc2ccc(C(C)(C)C)cc2S1)C(F)(F)F`, the “activity change, negative = growth inhibition” value was -21.9%.
For `COc1ccc(N2CC(C(=O)N[C@@H](C)C(=O)N3CCCCC3)CC2=O)cc1` (some centres undefined), the “activity change, negative = growth inhibition” value was 19.1%.
For `O=C(NCC(=O)N(c1ccccc1)C(C(=O)NCC1CCCO1)c1ccccc1)c1cccs1` (centres undefined), the “activity change, negative = growth inhibition” value was -18%.
For `O=C(NCc1ccco1)c1ccc(CS(=O)(=O)Cc2ccc(F)cc2)o1`, the “activity change, negative = growth inhibition” value was -24.8%.
For `CCOC(=O)c1c(/N=C/C2C(=O)CC(C)(C)CC2=O)sc(C)c1C`, the “activity change, negative = growth inhibition” value was -3.59%.
For `CCC(CC)NC(=O)/C=C/c1cccc([N+](=O)[O-])c1`, the “activity change, negative = growth inhibition” value was -26.5%.
With `C=C1C(=O)C23C(O)C1CCC2[C@]12COC3(O)C(O)C1C(C)(C)CC[C@H]2O` (some centres undefined) the Potency was 6.51 µM (active).
In the case of `Cc1ccc(C)c(N2CCN(C(c3ccccc3)c3nnc(-c4ccccc4)o3)CC2)c1` (centres undefined), the Potency is reported as 23.1 µM (active).
With `O=C(Nc1nonc1-c1ccc(Cl)cc1)c1ccco1` the “activity change, negative = growth inhibition” value was -16.8%.
With `NC(=O)CSc1oc(-c2cccs2)nc1S(=O)(=O)c1ccccc1` the “activity change, negative = growth inhibition” value was -1.42%.
With `O=C(NCc1ccccc1Cl)C(=O)NCC1CCCN1S(=O)(=O)c1cccs1` (centres undefined) the “activity change, negative = growth inhibition” value was -22.4%.
For `COc1cc(C)nc(N2CCCC(C(=O)NCC(C)C)C2)n1` (centres undefined), the “activity change, negative = growth inhibition” value was -8.52%.
With `Cc1cc(-c2ccc(C)c(S(=O)(=O)N3c4ccccc4CC3C)c2)on1` (centres undefined) the Potency was 23.1 µM (active).
With `CCc1ccc(NC(=O)CCNS(=O)(=O)c2cccs2)cc1` the “activity change, negative = growth inhibition” value was -2.67%.
With `CCOC(=O)[C@]12CCCC=C1N(CCC1=CCCCC1)C(=O)[C@H](CC(=O)N1CCCCC1)C2` the Potency was 5.17 µM (active).
In the case of `COc1cccc(CNC(=O)C2CCC(CNS(=O)(=O)c3cccs3)CC2)c1` (centres undefined), the “activity change, negative = growth inhibition” value is reported as -28%.
With `CC(C)(C)C1CCC(=NNC(=O)c2ccc(Br)o2)CC1` (centres undefined) the “activity change, negative = growth inhibition” value was -6.8%.
For `COc1cc(C2OC(c3cc(OC)c(OC)c(OC)c3)C(C)C2C)cc(OC)c1OC` (centres undefined), the Potency was 18.4 µM (active).
With `CCc1nnc(NC(=O)c2ccco2)s1` the “activity change, negative = growth inhibition” value was 5.95%.
In the case of `Cc1ccc(CNC(=O)CN2CCN(Cc3ccc(Cl)cc3)C2=O)cc1`, the “activity change, negative = growth inhibition” value is reported as -6.2%.
For `O=C(NCc1ccccc1)C1c2ccccc2OCC(=O)N1CCCN1CCOCC1` (centres undefined), the “activity change, negative = growth inhibition” value was -1.27%.
In the case of `CN(CCO)C(=O)c1nc[nH]c1C(=O)N(C)Cc1ccccc1`, the “activity change, negative = growth inhibition” value is reported as -22%.
For `C/C(COc1ccccc1)=N\NC(=O)c1nnn(-c2nonc2N)c1-c1ccc(C)cc1`, the “activity change, negative = growth inhibition” value was -14.1%.
In the case of `CCc1ccc(NC(=O)C(C)OC(=O)/C=C/c2cccc([N+](=O)[O-])c2)cc1` (centres undefined), the “activity change, negative = growth inhibition” value is reported as 7.8%.
For `COc1cc(CNC(=O)c2cc3n(n2)CCCN(Cc2cccc(F)c2)C3=O)cc(OC)c1OC`, the Potency was 20.6 µM (active).
With `CCc1cccc(CC)c1NC(=O)COc1ccccc1C(=O)c1cc(C#N)c(=O)n(C2CCCCC2)c1` the Potency was 16.4 µM (active).
For `CCCCN(C(=O)/C=C/c1ccco1)c1c(N)n(CC(C)C)c(=O)[nH]c1=O`, the “activity change, negative = growth inhibition” value was -3.29%.
For `CC(OC(=O)CN1C(=O)C2CCCCC2C1=O)C(=O)Nc1ncc(Cl)cc1Cl` (centres undefined), the “activity change, negative = growth inhibition” value was -9.52%.
For `O=C(CNC(=O)c1cccnc1)N/N=C/c1cccnc1`, the “activity change, negative = growth inhibition” value was -3.41%.
With `O=S(=O)(Nc1cc(S(=O)(=O)N2CCOCC2)ccc1N1CCCC1)c1cccs1` the “activity change, negative = growth inhibition” value was -19.9%.
In the case of `CCOC(=O)[C@]12CCCC=C1N(CCC1=CCCCC1)C(=O)[C@H](CC(=O)NCCCOC)C2`, the Potency is reported as 20.6 µM (active).
For `CC(C)CC(N=C1NC(C)(C)Cc2ccccc21)C(=O)O` (centres undefined), the “activity change, negative = growth inhibition” value was 0.347%.
In the case of `COc1ccc(-c2csc(C(O)c3cccc(Cl)c3)n2)cn1` (centres undefined), the Potency is reported as 20.6 µM (active).
For `COc1ccccc1NS(=O)(=O)c1ccc(C)c(C(=O)NNC(=O)c2csc(N3CCOCC3)n2)c1`, the “activity change, negative = growth inhibition” value was 0.22%.
With `CC1(C)C=C2[C@H]3CC[C@@H]4[C@@]5(C)CCC(=O)C(C)(C)[C@@H]5CC[C@@]4(C)[C@]3(C)CC[C@@]2(C(=O)O)CC1` the Potency was 8.2 µM (active).
For `CN(C)c1ccc(C(CC(=O)O)C(=O)O)cc1` (centres undefined), the “activity change, negative = growth inhibition” value was 3.38%.
In the case of `CCCCCCCCN1C(=O)[C@H](CC(=O)NCc2cccc3ccccc23)C[C@@]2(C(=O)OC)CCCCC=C12`, the Potency is reported as 20.6 µM (active).
